Experimental data taken from the supplement of paper PMC4466140.

Key:
Assay in all cases: SPOT peptide array binding signal intensity (averaged, normalized) (arbitrary units (background-subtracted, floor 0; scale differs between SH3 domains)); higher = stronger binding of the SH3 domain to the peptide
AgAbp1 = molecular target: AgAbp1
In short: (§1)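 GST-fused SH3 domains, from four yeast species, were produced in E. coli BL21(DE3) and captured on glutathione Sepharose. Membranes of cellulose carrying synthetic 15-mer peptides, in which cysteines had been replaced by serines, were exposed to each domain at 10 μg/ml overnight at 4°C in TBS-based blocking buffer. After anti-GST antibody, an HRP anti-mouse secondary and luminol, spots were imaged and quantified using Genespotter. Binding signal is normalized and background-subtracted spot intensity, averaged over replicates, in arbitrary units that differ between domains.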

AgBbc1 = molecular target: AgBbc1
In short: as §1

AgBem1-D1 = molecular target: AgBem1-D1
In short: as §1

AgBzz1-D1 = molecular target: AgBzz1-D1
In short: as §1

AgBzz1-D2 = molecular target: AgBzz1-D2
In short: as §1

AgCyk3 = molecular target: AgCyk3
In short: as §1

AgFus1 = molecular target: AgFus1
In short: as §1

AgHof1 = molecular target: AgHof1
In short: as §1

AgHse1 = molecular target: AgHse1
In short: as §1

AgLsb1 = molecular target: AgLsb1
In short: as §1

AgLsb4 = molecular target: AgLsb4
In short: as §1

AgMyo5 = molecular target: AgMyo5
In short: as §1

AgNbp2 = molecular target: AgNbp2
In short: as §1

AgRvs167 = molecular target: AgRvs167
In short: as §1

AgSho1 = molecular target: AgSho1
In short: as §1

AgSla1-D1-D2 = molecular target: AgSla1-D1-D2
In short: as §1

AgSla1-D3 = molecular target: AgSla1-D3
In short: as §1

CaAbp1-D1 = molecular target: CaAbp1-D1
In short: as §1

CaAbp1-D2 = molecular target: CaAbp1-D2
In short: as §1

CaBbc1 = molecular target: CaBbc1
In short: as §1

CaBem1-D1 = molecular target: CaBem1-D1
In short: as §1

CaBzz1-D1 = molecular target: CaBzz1-D1
In short: as §1

CaBzz1-D2 = molecular target: CaBzz1-D2
In short: as §1

CaCyk3 = molecular target: CaCyk3
In short: as §1

CaFus1 = molecular target: CaFus1
In short: as §1

CaHof1 = molecular target: CaHof1
In short: as §1

CaHse1 = molecular target: CaHse1
In short: as §1

CaLsb1 = molecular target: CaLsb1
In short: as §1

CaLsb4 = molecular target: CaLsb4
In short: as §1

CaMyo5 = molecular target: CaMyo5
In short: as §1

CaNbp2 = molecular target: CaNbp2
In short: as §1

CaRvs167 = molecular target: CaRvs167
In short: as §1

CaRvs167-3 = molecular target: CaRvs167-3
In short: as §1

CaSho1 = molecular target: CaSho1
In short: as §1

CaSla1-D1-D2 = molecular target: CaSla1-D1-D2
In short: as §1

CaSla1-D3 = molecular target: CaSla1-D3
In short: as §1

ScAbp1 = molecular target: ScAbp1
In short: as §1

ScBbc1 = molecular target: ScBbc1
In short: as §1

ScBem1-D1 = molecular target: ScBem1-D1
In short: as §1

ScBzz1-D1 = molecular target: ScBzz1-D1
In short: as §1

ScBzz1-D2 = molecular target: ScBzz1-D2
In short: as §1

ScCyk3 = molecular target: ScCyk3
In short: as §1

ScFus1 = molecular target: ScFus1
In short: as §1

ScHof1 = molecular target: ScHof1
In short: as §1

ScHse1 = molecular target: ScHse1
In short: as §1

ScLsb1 = molecular target: ScLsb1
In short: as §1

ScLsb2 = molecular target: ScLsb2
In short: as §1

ScLsb3 = molecular target: ScLsb3
In short: as §1

ScLsb4 = molecular target: ScLsb4
In short: as §1

ScMyo3 = molecular target: ScMyo3
In short: as §1

ScMyo5 = molecular target: ScMyo5
In short: as §1

ScNbp2 = molecular target: ScNbp2
In short: as §1

ScPex13 = molecular target: ScPex13
In short: as §1

ScRvs167 = molecular target: ScRvs167
In short: as §1

ScSho1 = molecular target: ScSho1
In short: as §1

ScSla1-D1-D2 = molecular target: ScSla1-D1-D2
In short: as §1

ScSla1-D3 = molecular target: ScSla1-D3
In short: as §1

SpAbp1-D1 = molecular target: SpAbp1-D1
In short: as §1

SpBbc1 = molecular target: SpBbc1
In short: as §1

SpBzz1-D1 = molecular target: SpBzz1-D1
In short: as §1

SpBzz1-D2 = molecular target: SpBzz1-D2
In short: as §1

SpCyk3 = molecular target: SpCyk3
In short: as §1

SpHof1 = molecular target: SpHof1
In short: as §1

SpHof1-2 = molecular target: SpHof1-2
In short: as §1

SpHof1-3 = molecular target: SpHof1-3
In short: as §1

SpHse1 = molecular target: SpHse1
In short: as §1

SpLsb1 = molecular target: SpLsb1
In short: as §1

SpLsb4 = molecular target: SpLsb4
In short: as §1

SpMyo1 = molecular target: SpMyo1
In short: as §1

SpNbp2 = molecular target: SpNbp2
In short: as §1

SpPex13 = molecular target: SpPex13
In short: as §1

SpRvs167 = molecular target: SpRvs167
In short: as §1

SpSla1-D1-D2 = molecular target: SpSla1-D1-D2
In short: as §1

SpSla1-D3 = molecular target: SpSla1-D3
In short: as §1

B1: unnamed (peptide)
chain: RLSFFFPLDPAYIRN
AgAbp1
  SPOT peptide array binding signal intensity: ≤ 0
AgBbc1
  SPOT peptide array binding signal intensity: 2.25
AgBem1-D1
  SPOT peptide array binding signal intensity: 121
AgBzz1-D1
  SPOT peptide array binding signal intensity: 27
AgBzz1-D2
  SPOT peptide array binding signal intensity: 72.5
AgCyk3
  SPOT peptide array binding signal intensity: 7
AgFus1
  SPOT peptide array binding signal intensity: 854
AgHof1
  SPOT peptide array binding signal intensity: 34
AgHse1
  SPOT peptide array binding signal intensity: 1180
AgLsb1
  SPOT peptide array binding signal intensity: 1.5
AgLsb4
  SPOT peptide array binding signal intensity: 152
AgMyo5
  SPOT peptide array binding signal intensity: 1.5
AgNbp2
  SPOT peptide array binding signal intensity: 34
AgRvs167
  SPOT peptide array binding signal intensity: 4
AgSho1
  SPOT peptide array binding signal intensity: 50
AgSla1-D1-D2
  SPOT peptide array binding signal intensity: 37
AgSla1-D3
  SPOT peptide array binding signal intensity: 8.5
CaAbp1-D1
  SPOT peptide array binding signal intensity: 2
CaAbp1-D2
  SPOT peptide array binding signal intensity: ≤ 0
CaBbc1
  SPOT peptide array binding signal intensity: ≤ 0
CaBem1-D1
  SPOT peptide array binding signal intensity: 24
CaBzz1-D1
  SPOT peptide array binding signal intensity: 32.5
CaBzz1-D2
  SPOT peptide array binding signal intensity: 43
CaCyk3
  SPOT peptide array binding signal intensity: 3
CaFus1
  SPOT peptide array binding signal intensity: 2490
CaHof1
  SPOT peptide array binding signal intensity: 0.5
CaHse1
  SPOT peptide array binding signal intensity: 134
CaLsb1
  SPOT peptide array binding signal intensity: 1.5
CaLsb4
  SPOT peptide array binding signal intensity: 45.5
CaMyo5
  SPOT peptide array binding signal intensity: 187
CaNbp2
  SPOT peptide array binding signal intensity: 474
CaRvs167
  SPOT peptide array binding signal intensity: 57.8
CaRvs167-3
  SPOT peptide array binding signal intensity: 238
CaSho1
  SPOT peptide array binding signal intensity: 1050
CaSla1-D1-D2
  SPOT peptide array binding signal intensity: ≤ 0
CaSla1-D3
  SPOT peptide array binding signal intensity: 35.8
ScAbp1
  SPOT peptide array binding signal intensity: 2
ScBbc1
  SPOT peptide array binding signal intensity: ≤ 0
ScBem1-D1
  SPOT peptide array binding signal intensity: 17
ScBzz1-D1
  SPOT peptide array binding signal intensity: 42
ScBzz1-D2
  SPOT peptide array binding signal intensity: 79
ScCyk3
  SPOT peptide array binding signal intensity: 282
ScFus1
  SPOT peptide array binding signal intensity: 627
ScHof1
  SPOT peptide array binding signal intensity: 2
ScHse1
  SPOT peptide array binding signal intensity: 1380
ScLsb1
  SPOT peptide array binding signal intensity: 0.5
ScLsb2
  SPOT peptide array binding signal intensity: ≤ 0
ScLsb3
  SPOT peptide array binding signal intensity: 48
ScLsb4
  SPOT peptide array binding signal intensity: 9
ScMyo3
  SPOT peptide array binding signal intensity: 9.5
ScMyo5
  SPOT peptide array binding signal intensity: 5
ScNbp2
  SPOT peptide array binding signal intensity: 84.5
ScPex13
  SPOT peptide array binding signal intensity: 6.25
ScRvs167
  SPOT peptide array binding signal intensity: 7.67
ScSho1
  SPOT peptide array binding signal intensity: 738
ScSla1-D1-D2
  SPOT peptide array binding signal intensity: 13
ScSla1-D3
  SPOT peptide array binding signal intensity: 37.5
SpAbp1-D1
  SPOT peptide array binding signal intensity: 1
SpBbc1
  SPOT peptide array binding signal intensity: 0.5
SpBzz1-D1
  SPOT peptide array binding signal intensity: 121
SpBzz1-D2
  SPOT peptide array binding signal intensity: 2
SpCyk3
  SPOT peptide array binding signal intensity: 24
SpHof1
  SPOT peptide array binding signal intensity: 130
SpHof1-2
  SPOT peptide array binding signal intensity: 45
SpHof1-3
  SPOT peptide array binding signal intensity: 389
SpHse1
  SPOT peptide array binding signal intensity: 1620
SpLsb1
  SPOT peptide array binding signal intensity: ≤ 0
SpLsb4
  SPOT peptide array binding signal intensity: 15
SpMyo1
  SPOT peptide array binding signal intensity: 17.8
SpNbp2
  SPOT peptide array binding signal intensity: 69.5
SpPex13
  SPOT peptide array binding signal intensity: 23.5
SpRvs167
  SPOT peptide array binding signal intensity: 11.2
SpSla1-D1-D2
  SPOT peptide array binding signal intensity: 6
SpSla1-D3
  SPOT peptide array binding signal intensity: 32
